# Screens (PubChem)
# This is a sample that favours compounds with a hit; in the whole collection about 2.1% have one here.
# p53 reactivation = restores transcriptional activity of mutant p53. H1299 p53-A138V BP100-luciferase reporter, luminescence, 24 h. 0.063% of 320,000 active. Potency, µM (highest dose often 92.2 µM), inactives show top-dose activity change, positive = activation, actives largely listed as activators; further: potency means the concentration at half of the fitted maximal effect; % of control where 0% means no effect; nearly all actives have a fitted effect of over 45% in size
#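 p53-null H1299 cells stably carrying temperature-sensitive p53-A138V and a BP100-luciferase reporter were pinned with compounds (4-point, 1:5 series) and held 24 hrs at 37 deg C. Luminescence was read 10 min after detection reagent.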
# Giardia kill = Giardia lamblia killing; AID 540267; Giardia lamblia trophozoite viability; activity change, % at 7.66 µM, hits read low; 0.15% of 340,000 active; in the data active means activity change below about -80%; inconclusive means between about -30% and that limit;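 further: parasites exposed to compound for two days anaerobically before the ATP read; on the % scale 0 is the no-effect control and ±100 the full control effect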
#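 Luminescence from cellular ATP indicates surviving trophozoites (100 cells/well) following 48 hrs anaerobic compound treatment at 37 deg C; signal develops 15-30 min at room temperature.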
# uPA surface inh = cell surface uPA generation inhibition. cell surface uPA generation assay, qHTS. Potency, µM (doses to about 38.3 µM), inactives show top-dose activity change, negative = inhibition, actives largely listed as inhibitors. 0.31% of 330,000 active. AID 540303; active means well fitted inhibition curve with a large enough effect; inconclusive means small, poorly fitted or top-dose-only effect; inactive means no such curve, though single readings can be large or run the other way; tested in mouse RAW 264.7 cells; further: potency means the concentration at half of the fitted maximal effect; on the % scale 0 is the no-effect control and ±100 the full control effect; nearly all actives have a fitted effect of over 55% in size
# B2AR arrestin = agonists driving beta-arrestin recruitment to human beta2-adrenergic receptor; Potency, µM (doses to about 46.1 µM), without a hit: top-dose activation, usual class: activators; 0.02% of 330,000 active; AID 492947; beta-arrestin recruitment to beta2AR, cell-based reporter;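 further: potency means the concentration at half of the fitted maximal effect; 0% = DMSO controls and full agonism = EC100 isoproterenol or metaproterenol; nearly all actives have a fitted effect of over 65% in size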
# Target sequence (P07550 whole entry, looked up): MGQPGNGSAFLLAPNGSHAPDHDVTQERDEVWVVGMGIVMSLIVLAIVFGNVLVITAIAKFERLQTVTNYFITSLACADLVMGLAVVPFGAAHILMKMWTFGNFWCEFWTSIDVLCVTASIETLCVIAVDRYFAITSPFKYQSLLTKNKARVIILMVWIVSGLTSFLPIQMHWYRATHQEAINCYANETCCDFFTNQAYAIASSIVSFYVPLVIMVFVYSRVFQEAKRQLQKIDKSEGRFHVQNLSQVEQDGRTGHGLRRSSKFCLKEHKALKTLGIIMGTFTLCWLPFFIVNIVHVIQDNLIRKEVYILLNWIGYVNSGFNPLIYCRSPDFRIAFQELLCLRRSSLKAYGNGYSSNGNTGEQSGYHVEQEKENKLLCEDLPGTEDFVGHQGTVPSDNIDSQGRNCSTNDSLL
# ClpP mod = qHTS Assay for Activators of ClpP; purified B. subtilis ClpP, FRET peptide cleavage, 20 min; 1.9% of 340,000 active; Potency, µM (highest dose often 57.5 µM), inactives show at the top dose activity change, negative = active; AID 651965, 2013; active means well fitted falling curve with a large enough effect; inconclusive means small, poorly fitted or top-dose-only effect; inactive means no such curve, though single readings can be large or run the other way; further: potency means the concentration at half of the fitted maximal effect; the source files actives as falling curves though it sought activators and does not explain the sign; nearly all actives have a fitted effect of over 65% in size
#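 Buffer: 100 mM Tris/HCl pH8, 100 mM KCl, 0.05% low protease BSA, 2.5% glycerol, 0.01% Tween-20. ClpP 10 microg/mL final; 20 min RT; delta FRET normalized to ADEP and DMSO controls.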
# Mito fusion yeast = blocks mitochondrial division or promotes mitochondrial fusion. Potency, µM (titrated, usually from 46.1 µM), inactives show at the highest dose growth rescue (activation), actives largely listed as activators. 0.23% of 320,000 active. AID 485298. S. cerevisiae fusion-defective mutant growth rescue, CellTiterGlo 48 h; further: potency means the concentration at half of the fitted maximal effect; % of control where 0% means no effect; nearly all actives have a fitted effect of over 45% in size
#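 Luminescent cell viability in 1536-well qHTS format served as the measure of rescued growth in ts fusion-mutant S. cerevisiae cultured on non-fermentable YPEG for 48 hours at 37C.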
# * hit, by the source's call; ? = inconclusive; / = no result shown; [ ] = dose if it differs, or a comment. Unless noted, the call rests on the fitted dose curve; in most records, active means well fitted curve in the direction sought with a large enough effect; inconclusive means small, poorly fitted or top-dose-only effect, or another doubt; inactive means no such curve, though single readings can be large; an effect the other way counts as inactive or inconclusive.
SMILES,p53 reactivation,Giardia kill,uPA surface inh,B2AR arrestin,ClpP mod,Mito fusion yeast
CSC(=Nc1ccccc1)C(C#N)c1nc2ccccc2[nH]1 (configuration not stated),8%,8,-4%,-1%,1%,8%
Oc1[nH]c2ccccc2c1N=Nc1ccccc1,28µM*,17,3%,0%,/,2%[0.369 µM]
CCOc1cc(OCC)cc(C(=O)NCc2ccco2)c1,-8%,-10,5%,-1%,14µM*,-3%
Oc1ccc(/C=N/NC(=S)NCc2ccco2)cc1,-2%,4,3%,0%,-6%,-1%
O=[N+]([O-])c1ccc2oc(C(O)c3cccc(Cl)c3)cc2c1 (configuration not stated),-5%,-30,-1%,0%,/,25µM*
CC(=NCc1ccco1)c1c(C)[nH]n(-c2nc3ccccc3s2)c1=O,?,?,?,-1%,-110%,-4%
COc1ccc(-c2n[nH]c(C(F)(F)F)c2-c2cc3ccccc3o2)c(O)c1,-5%,-7,-17%,0%,25µM*,-19%
S=c1nc[nH]c2n[nH]nc12,/,/,/,/,-2%,/
COc1cc2[nH]c(=O)n(Cc3ccc(C(=O)N4CCC(N5CCCCC5)CC4)cc3)c(=O)c2cc1OC,10%,13,19%,0%,5%,-2%
COc1ccccc1NC(=O)c1ccc(CN2C(=O)C(C)=C(c3ccc(C)c(C)c3)S2(=O)=O)cc1,/,/,/,/,-5%,/
CCOC(=O)Cc1c(C)nc2c(-c3ccccc3)c[nH]n2c1=O,-12%,-13,-4%,0%,16µM*,1%
COc1ccccc1N1CCN(C(=O)c2nn(-c3ccc(C)cc3)c(=O)n(C)c2=O)CC1,/,/,/,/,0%,/
CCc1cccc(NC(=O)c2ccc(CNS(=O)(=O)c3ccc4c(c3)C(C)(C)C(=O)N4C)cc2)c1,/,/,/,/,-4%,/
COc1ccccc1OCCC(=O)OCC(=O)Nc1ccc(Br)cc1,-6%,-7,-2%,0%,28µM*,0%
CCOC(=O)c1cc2c(=O)n3ccccc3nc2n(CC(C)C)c1=NC(=O)c1ccco1,-1%,-27,-3%,0%,7.1µM*,14%
CCOc1ccccc1-c1nc(Cn2c(=O)cc(C)c3c(C)nn(-c4ccccc4)c32)c(C)o1,/,/,/,/,-11%,/
Clc1ccc2oc(-c3ccccn3)nc2c1,?,-29,-9%,0%,16µM*,-3%
C=CCNC(=O)c1c(N)n(-c2cccc(S(N)(=O)=O)c2)c2nc3ccccc3nc12,2%,24,-3%,0%,14µM*,-4%
CC(C)c1ccc(CC(=O)N2CCC2(C)C(=O)NS(=O)(=O)c2cccc(C#N)c2)cc1 (configuration not stated),/,/,/,/,-5%,/
Cc1ccccc1CNC(=O)Cc1ccc(NC(=O)N2CCCCc3ccccc32)cc1,/,/,/,/,-1%,/
COc1cc(NC(=O)NC(C)c2c(-n3cccc3)sc3c2CCN(C)C3)cc(OC)c1 (configuration not stated),/,/,/,/,-1%,/
O=C(CN1CCCCCC1)Nc1cc([N+](=O)[O-])ccc1Cl,1%,8,3%,2%,/,-8%
COc1ccc(CCNC(=S)N2CCC(Cc3ccccc3)CC2)cc1OC,5%,6,/,0%,7.9µM*,-1%
CCN(CCCN(C)C)c1ccc(/C=C/c2ccnc3ccccc23)cc1,/,/,/,/,2%,/
CCOC(=O)c1ccc(N=c2sc(C(=O)OC)cc(=O)n2Cc2ccco2)cc1,-27%,-6,6.3µM*,0%,0%,19%
CCc1ccccc1N(c1nc(-c2ccc(OC)c(OC)c2)no1)c1nc(-c2ccc(OC)c(OC)c2)no1,/,/,/,/,-2%,/
Cc1cc(C(=O)Nc2sc3c(c2C#N)CCC(C)C3)cs1 (configuration not stated),25%,?,/,0%,25µM*,1%
Cn1c(-c2ccc(Br)o2)nc2ccccc21,/,?,-12%,0%,-8%,0%
Cc1ccc(S(=O)(=O)N2CCN(c3nc(C(C)C)c4c(c3C#N)CC(C)(C)OC4)CC2)cc1,-1%,-15,/,0%,14µM*,-1%
CC1C/C(=C/c2ccncc2)C(=O)/C(=C/c2ccncc2)C1 (configuration not stated),-9%,?,3.5µM*,0%,1%,3%
